# Source: PubChem BioAssay (Broad Institute)
# This is a sample that favours compounds with a hit; in the whole collection about 2.5% have one here.
# BJeLR viability – lowers viability of BJeLR cells; 30,000 compounds, 0.64% hits; BJeLR fibroblasts viability, CellTiterGlo ATP luminescence, 48 h; HRASV12, hTERT and SV40 LT/ST transformed; AID 2275; viability loss activity score, % (test concentration not listed); in the data active means viability loss activity score above about 50%; inconclusive means no clear call, values can overlap the other calls; inactive means below about 35%;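 further: higher score means fewer live cells and less ATP luminescence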
# U2OS ROS induce – cancer cell ROS induction; ROS induction (% of piperlongumine), % at 10 µM; U2OS ROS induction, H2DCF-DA fluorescence; 46,000 compounds, 2% hits; AID 624156; in the data active means ROS induction above about 79%, passing the limit was not always enough; inconclusive means no clear call, values can overlap the other calls
# YB-1 expression – YB-1 expression inhibition | AID 434959 | 30,000 compounds, 0.37% hits | U2OS, qRT-PCR YB-1 vs CDIP delta delta Cp, 16 h; active compounds read high; zero = DMSO, each unit about twofold | delta delta Cp (YB-1 minus CDIP) (concentration not given with the values);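 active means delta delta Cp rounded down to an integer at or above 3, about 3 SD of DMSO wells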;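 further: higher means less YB-1 transcript or more CDIP transcript relative to DMSO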
# MITF inh – inhibitors of MITF. TRPM1 promoter luciferase, luminescence, 24 h. 37,000 compounds, 0.28% hits. AID 2240. inhibition, % (concentration not given with the values); in the data active means inhibition above about 85%; inconclusive means no clear call, values can overlap the other calls; inactive means below about 68%;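 further: human melanocyte line stably carrying TRPM1 promoter luciferase reporter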
# A number is an active result; – = inactive; ? = inconclusive; · = not tested or not shown.
SMILES,BJeLR viability,U2OS ROS induce,YB-1 expression,MITF inh
CC(=O)OC1CCC2(C)C(CC[C@@H]3[C@@H]2CCC2(C)C(C4=CC(=O)OC4)CCC32O)C1 (some centres undefined),89,–,–,–
CN(C)c1ccc(/C=C/C=C2/C(=O)NC(=O)N(c3ccccc3)C2=O)cc1,60,·,·,·
CC(=O)OCC(=O)[C@H]1CC[C@H]2[C@@H]3CC[C@H]4C[C@H](O)CC[C@]4(C)[C@H]3C(=O)C[C@]12C,–,–,–,–
COC1CC(OC2CCC3(C)C(CCC4(O)C3CC(OC(=O)c3ccccc3)C3(C)C(O)(C(C)=O)CCC43O)C2)OC(C)C1OC1CC(OC)C(OC2OC(C)C(O)C(OC)C2O)C(C)O1 (centres undefined),–,–,–,–
C[C@H]1O[C@@H](O[C@H]2CC[C@]3(CO)C4CC[C@]5(C)[C@@H](C6=CC(=O)OC6)CC[C@]5(O)C4CC[C@H]3C2)[C@H](O)[C@H](O)[C@@H]1O (some centres undefined),·,–,–,·
CN(C)C(=O)Oc1cccc(N)c1,–,–,·,·
CC12CC[C@H]3C(CCC4(O)CC(O)CCC34O)C1(O)CCC2C1=CC(=O)OC1 (some centres undefined),–,–,–,–
C[C@]12CC[C@H](O)C[C@H]1CC[C@@H]1[C@@H]2CC[C@]2(C)[C@@H](C3=CC(=O)OC3)CC[C@]12O,91,–,–,–
CO[C@H]1[C@@H](O)[C@@H](C)O[C@@H](O[C@@H]2C=C3C(OC(C)=O)CC4(O)C(CC[C@]5(C)[C@@H](C6=CC(=O)OC6)CC[C@]45O)[C@@]3(C)CC2)[C@@H]1O (some centres undefined),115,–,–,–
c1cncc(C2N=C(c3cnccn3)NN2)c1 (centres undefined),–,–,·,–
C[C@H]1O[C@@H](O[C@H]2[C@@H](O)C[C@H](O[C@H]3[C@@H](O)C[C@H](O[C@H]4CC[C@]5(C)C6CC[C@]7(C)[C@@H](C8=CC(=O)OC8)CC[C@]7(O)C6CC[C@@H]5C4)O[C@@H]3C)O[C@@H]2C)C[C@H](O)[C@@H]1O (some centres undefined),113,–,–,–
CCOC(=S)SCc1nc2ccccc2c(=O)n1-c1ccccc1,–,–,·,·
CO[C@H]1[C@@H](O)[C@@H](C)O[C@@H](OC2CCC3(C)C(CC[C@@H]4[C@@H]3CCC3(C)C(C5=CC(=O)OC5)C(O)CC43O)C2)[C@@H]1O (some centres undefined),111,–,–,–
c1cncc(C2Nc3ccccc3-n3cccc32)c1 (centres undefined),–,–,–,–
CN1C(=O)NC(=O)/C(=C\C=C\c2ccco2)C1=O,–,–,·,·
COC1CC(O[C@H]2CC[C@@]3(C)C(CCC4C3CC[C@]3(C)C(C5=CC(=O)OC5)CCC43O)C2)OC(C)C1OC1OC(COC2OC(CO)C(O)C(O)C2O)C(O)C(O)C1O (some centres undefined),94,–,–,–
C[C@]12CC[C@H](O)C[C@H]1CC[C@@H]1[C@@H]2C[C@@H](O)[C@]2(C)[C@@H](C3=CC(=O)OC3)CC[C@]12O,83,–,–,–
CC(=O)O[C@H]1CC[C@]2(C=O)[C@H]3CC[C@]4(C)[C@@H](C5=CC(=O)OC5)CC[C@]4(O)[C@@H]3CC[C@]2(O)C1,111,?,–,–
CN(C)C(=O)Oc1nnc(SCCS(=O)(=O)c2ccc(F)cc2)n1-c1ccccc1,–,·,·,·
CCC(C)[C@H]1C(=O)O[C@H](C(C)C)C(=O)N(C)[C@@H](C(C)C)C(=O)O[C@H](C(C)C)C(=O)N(C)[C@@H](C(C)C)C(=O)O[C@H](C(C)C)C(=O)N1C (some centres undefined),·,–,–,·
CCN(CC)c1nc2ccccc2c(=O)n1-c1ccccc1,–,–,·,·
